PubChem BioAssay AID743279 (National Center for Advancing Translational Sciences (NCATS), 2014)
The campaign covered roughly 360,000 compounds. About 17,000 (4.7%) were called active. About 5% were inconclusive and are not listed. The full list was thinned out, with actives kept by preference. A number with no mark means an inactive call. Rule as the data show it: active = activity change below about -50%; inconclusive = mostly about -30% to -49%; inactive = weaker than that.

Assay: qHTS for Inhibitors of Inflammasome Signaling: IL-1-beta AlphaLISA Primary Screen
Details: THP-1 LPS/ATP IL-1B secretion, 16 h; at 57.5 µM, hits give low values
Summary of the method: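 Secreted IL-1B measured by AlphaLISA bead assay after 16 h compound exposure of THP-1 cells; compounds (final up to 57.5 uM) added 1 h before LPS (250 ng/mL) and ATP (1.25 mM) stimulation; lower signal means less secretion.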
% is scaled to controls: 0 for no effect and ±100 for the full control effect.

Compared with Cc1ccc(-c2ccc(CN3C(C)C(=O)N(Cc4cn(CCC5OCCCO5)nn4)CCS3(=O)=O)cc2)cc1 (configuration not stated), O=S1(=O)CC(N2CCN(CCO)CC2)CN1Cc1cn(Cc2cccc(Cl)c2)nn1 (configuration not stated) is higher in activity change: -2.45% for the first, 13.7% for the second.

Going from CC1C(=O)Nc2ccccc2N1C(=O)c1ccc(F)cc1F (configuration not stated) to COC(=O)CN1C(C)=Nc2ccc(Br)cc2C1c1ccccc1 (configuration not stated), the activity change falls from 10.1% to -27.1%.

First: Cc1ccc(C(=O)N[C@H](C(=O)N2CCN(c3ncccn3)CC2)C(C)C)cc1
Second: CCOC(=O)C1C(=O)NC(N2CCN(c3ccccc3)CC2)=NC1c1ccco1 (configuration not stated)
The activity change of the first is lower: -11.5% for the first, -8.04% for the second.

Going from CCOC(=O)c1cnn(Cc2ccccc2Cl)c1N to CCNC(=S)NNC(=O)C1CCN(Cc2ccccc2)CC1, the activity change falls from 0.436% to -12.8%.

First: Cc1c(NC(=O)CSc2nnnn2-c2ccc(C(=O)O)cc2)c(=O)n(-c2ccccc2)n1C
Second: Cc1c(NC(=O)CSc2nnc(-c3cccnc3)n2N)c(=O)n(-c2ccccc2)n1C
The activity change of the first is lower: 22.1% for the first, 25.5% for the second.

Going from Cc1noc(C)c1-c1ccc(C(=O)NCc2ccncc2)c2occc12 to Cc1cc(Cl)ccc1OCCCC(=O)NCc1ccncc1, the activity change falls from 60.8% to -6.96%.

Going from Cc1ccc(C2C(C#N)C(C#N)N3CCCN23)cc1 (configuration not stated) to O=C(CN1CCSCC1)N/N=C/c1ccc(F)cc1, the activity change falls from 0.442% to -9.62%.

Compared with CCN(/N=C/c1ccccc1)c1cc(=O)n(C)c(=O)[nH]1, CCN(/N=C/c1ccc(N(C)C)cc1)c1nc2ccccc2[nH]1 is lower in activity change: 0% for the first, -29.3% for the second.

Going from Cc1ccc(-c2nc(-c3ccncc3)no2)c(C)c1 to Cc1cc2nc(-c3ccco3)c(Cc3cccc(F)c3)n2c(C)c1Br, the activity change rises from -25.6% to 5.29%.

Compared with O=C(Cc1ccc(Br)cc1)NCCc1ccccc1, O=S(=O)(NCCCc1ccccc1)c1ccc(Br)cc1 is higher in activity change: -1.81% for the first, 8.22% for the second.

First: S=C(NN=C1CCN(Cc2ccccc2)CC1)NC1CCCCC1
Second: O=C(COc1ccc(Br)cc1F)NC1CCN(Cc2ccccc2)CC1
The activity change of the first is higher: 0% for the first, -25.9% for the second.

Going from Cc1cc(Br)ccc1NC(=S)NC1CCCC1 to CCOc1cc(/C=N/NC(=O)CN2CCCCC2)ccc1O, the activity change rises from 0.7% to 2.69%.

Going from COCCN(C(=O)C(C)N1C(=O)c2ccccc2C1=O)c1c(N)n(CC(C)C)c(=O)[nH]c1=O (configuration not stated) to COc1ccc(N2CC(C(=O)NCCN3C(=O)S/C(=C\c4cccnc4)C3=O)CC2=O)c(OC)c1 (configuration not stated), the activity change falls from 13.1% to -26.5%.

Going from COc1ccc(OC)c(NC(=O)c2cc(-c3cc(F)ccc3OCC3CCCO3)n[nH]2)c1 (configuration not stated) to COc1cc(OC)cc(C(=O)NNC(=O)Cc2cccs2)c1, the activity change falls from 0% to -1.89%.

Going from CCCC(=O)N1CCC1(C)C(=O)NCc1ccc(C(C)C)cc1 (configuration not stated) to CC1(C(=O)NS(=O)(=O)c2ccccc2)CCN1C(=O)c1ccccc1 (configuration not stated), the activity change rises from -18% to 21%.

First: N/C(=N\OC(=O)Cc1ccc([N+](=O)[O-])cc1)c1ccccn1
Second: Cc1cc(C)cc(OCC(=O)O/N=C(\N)Cc2ccc([N+](=O)[O-])cc2)c1
The activity change of the first is higher: -21.1% for the first, -24.7% for the second.

Work on COc1ccc(C2=NN(C(=O)CSc3nnnn3C)C(c3ccco3)C2)cc1 (configuration not stated) yielded an activity change of -17.6%.

In the case of Cc1c(NC(=O)CSc2cccc3cccnc23)c(=O)n(-c2ccccc2)n1C, the activity change is reported as -96.5% (active).
For Oc1ccc(/C=N/N(Cc2ccccc2)c2ccccc2)cc1, the activity change was -72.7% (active).
In the case of Cc1cc(Cl)ccc1OCc1nc(-c2ccncc2)no1, the activity change is reported as -55.8% (active).
In the case of S=C(Nc1ccc(Br)cc1Cl)NC1CCN(Cc2ccccc2)CC1, the activity change is reported as -75.9% (active).
With S=C(NCCCc1ccccc1)Nc1ccc(Br)cc1 the activity change was -85.8% (active).
For S=C(Nc1ccc(Br)cc1)NC1CCN(Cc2ccccc2)CC1, the activity change was -96% (active).
In the case of N/C(Cc1ccc([N+](=O)[O-])cc1)=N\OC(=O)COc1ccc2ccccc2c1, the activity change is reported as -59.9% (active).
For Cc1ccc(COc2ccc(/C=N/NC(=O)CN3CCCCC3)cc2)cc1, the activity change was -51.4% (active).
In the case of CCOC(=O)C1C(=O)C=C(c2ccc(OC)cc2)CC1c1ccco1 (configuration not stated), the activity change is reported as -62.8% (active).
